Experimental findings from publication PMC4336329 (PLoS ONE, 2015) are described below.

The structures appear in SMILES notation. In all, about 310,000 compounds went through this assay and about 14,000 (4.5%) showed an effect of 50% or more. Effects have a minus sign here. The full list was thinned out, with strong results kept by preference.
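Note: peak tail current of the secondary pulse compared with the same well before compound.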

human ether-à-go-go-related gene (hERG) potassium channel, sequence (Q12809 whole entry, looked up): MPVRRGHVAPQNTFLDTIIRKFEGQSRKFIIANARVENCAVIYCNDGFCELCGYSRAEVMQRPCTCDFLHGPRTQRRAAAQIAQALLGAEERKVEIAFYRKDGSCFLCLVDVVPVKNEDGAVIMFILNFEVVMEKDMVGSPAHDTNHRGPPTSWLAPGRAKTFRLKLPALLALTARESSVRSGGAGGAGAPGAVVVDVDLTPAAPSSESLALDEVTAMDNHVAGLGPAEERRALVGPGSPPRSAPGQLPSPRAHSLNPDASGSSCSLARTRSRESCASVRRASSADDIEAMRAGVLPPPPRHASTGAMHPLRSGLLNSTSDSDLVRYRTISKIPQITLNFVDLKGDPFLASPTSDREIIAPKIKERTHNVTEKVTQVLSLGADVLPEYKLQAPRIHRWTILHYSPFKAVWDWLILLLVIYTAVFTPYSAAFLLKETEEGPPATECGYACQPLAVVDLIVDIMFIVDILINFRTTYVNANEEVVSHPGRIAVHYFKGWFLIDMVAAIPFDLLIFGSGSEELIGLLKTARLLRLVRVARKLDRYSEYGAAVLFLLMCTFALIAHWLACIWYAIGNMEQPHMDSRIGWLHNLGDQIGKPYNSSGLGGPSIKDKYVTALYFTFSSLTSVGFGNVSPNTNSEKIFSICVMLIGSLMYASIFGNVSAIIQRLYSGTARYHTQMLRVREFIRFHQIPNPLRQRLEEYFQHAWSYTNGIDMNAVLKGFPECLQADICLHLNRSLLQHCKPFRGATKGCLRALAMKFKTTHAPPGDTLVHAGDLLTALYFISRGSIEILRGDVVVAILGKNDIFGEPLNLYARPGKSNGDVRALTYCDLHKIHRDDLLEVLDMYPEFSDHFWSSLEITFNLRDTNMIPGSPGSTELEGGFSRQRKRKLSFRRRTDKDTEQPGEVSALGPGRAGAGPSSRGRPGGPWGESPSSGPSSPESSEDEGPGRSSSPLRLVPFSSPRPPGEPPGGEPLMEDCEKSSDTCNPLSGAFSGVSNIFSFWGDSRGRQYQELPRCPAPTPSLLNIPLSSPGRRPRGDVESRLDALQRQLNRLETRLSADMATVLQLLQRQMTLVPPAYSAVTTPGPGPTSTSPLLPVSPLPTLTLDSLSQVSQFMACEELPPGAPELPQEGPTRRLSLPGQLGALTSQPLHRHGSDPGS

This assay addresses human ether-à-go-go-related gene (hERG) potassium channel (human, UniProt Q12809). The experiment in a line: primary screen, population patch clamp on CHO cells stably expressing hERG; higher = less effect of the substance.
On to `O=C(Nc1ccc(Cl)c([N+](=O)[O-])c1)c1ccc(NCCCN2CCOCC2)c([N+](=O)[O-])c1`, for which the “hERG current change (%, negative = inhibition) at 10uM” value was -10.2%.
Then `CCN(CC)S(=O)(=O)c1cccc(C(=O)Nc2ccccc2)c1`, with -28%.
As to `CC(C(=O)Nc1ccc(C#N)cc1)N1CCN(C(=O)C2CC2)CC1` (stereo not drawn), the “hERG current change (%, negative = inhibition) at 10uM” value is -61.2%.
Under `CCOC(=O)C1(CCc2ccccc2)CCN(Cc2ccc(O)cc2)CC1` stands -83.4%.
As to `COc1cccc2[nH]c3c(N4CCN(Cc5ccc6c(c5)OCO6)CC4)ncnc3c12`, the “hERG current change (%, negative = inhibition) at 10uM” value is -17.3%.
`Cc1ccc(S(=O)(=O)Nc2cccc(C(=O)NCC3(N4CCCCC4)CCCCC3)c2)cc1F`: the “hERG current change (%, negative = inhibition) at 10uM” value was -82.6%.
Then `O=C(COc1ccc(Cl)cc1)N1CCN(c2ccc([N+](=O)[O-])c(N3CCCCC3)c2)CC1`, with 2.92%; and `O=C(C1CCCO1)N1CCN(C(=S)Nc2ccc(Cl)c(Cl)c2)CC1` (stereo not drawn), with -30.2%; and `CCOC(=O)c1c(CC(C)C)csc1NC(C)=O`, with -2.62%.
Under `Cc1cccc(-n2c(C)nc3c(cnn3-c3ccc(F)cc3)c2=O)c1` stands -12.6%.
Under `CCc1nnc(NC(=O)CSc2ccc(-c3nc4ccc(C)cc4[nH]3)cn2)s1` stands 6.54%; under `OCC1(Cc2ccc(Cl)cc2)CCN(Cc2ccc(F)c(F)c2)CC1`, -68.6%; under `CN1CCN(CCCN2c3ccccc3Sc3ccc(C(F)(F)F)cc32)CC1.Cl`, -30.4%.
In the case of `COc1ccc(S(=O)(=O)N2CCC(C(=O)NCc3ccco3)CC2)cc1C`, the “hERG current change (%, negative = inhibition) at 10uM” value came to 8.26%.
Then `Cc1ccc2c(CN3CCN(CCO)CC3)cc(=O)oc2c1C`, with -15.5%; and `CCOC(=O)N1CCN(CC(O)COc2ccccc2[N+](=O)[O-])CC1.Cl` (stereo not drawn), with -0.882%; and `CCc1cccc2c(C(=S)N3CCCC3)c[nH]c12`, with 8.97%.
Under `O=C(OCc1cccc([N+](=O)[O-])c1)c1ccc[nH]c1=O` stands 17.2%; under `CCCCn1c(N)c(N(CC(C)C)C(=O)c2cccc(S(=O)(=O)N3CC(C)OC(C)C3)c2)c(=O)[nH]c1=O` (stereo not drawn), 21.6%; under `O=C(NCCc1ccccc1)/C(=C\c1ccccc1)NC(=O)c1ccco1`, -21.4%.
Under `CCCN1CCN(C2CCCCC2NS(=O)(=O)c2ccccc2)CC1` (stereo not drawn) stands -44.7%; under `C/C=C/c1ccc(OCCOCCNCc2ccccc2)c(OC)c1.O=C(O)C(=O)O`, -37%; under `CCN(CC)S(=O)(=O)c1ccc(C(=O)NCc2nnc(SCC(=O)OC)n2C)cc1`, -1.87%.
In the case of `Cc1ccc(CN2CCN(CC(=O)NC(C)CCc3ccccc3)C2=O)cc1` (stereo not drawn), the “hERG current change (%, negative = inhibition) at 10uM” value is listed as -20.6%.
In the case of `CCN1CCN(S(=O)(=O)c2ccc(Cl)c(C(=O)N(C)Cc3ccc(Cl)cc3Cl)c2)CC1`, the “hERG current change (%, negative = inhibition) at 10uM” value is recorded as -9.34%.
In the case of `COc1ccccc1NC(=O)c1cc(Cl)ccc1NC(=O)c1ccco1`, the “hERG current change (%, negative = inhibition) at 10uM” value is -1.81%.
Then `O=C(Oc1ccccc1)n1c(=S)oc2ccccc21`, with 12.2%; and `COc1ccc(-c2nc(NC(=O)CCNC(=O)c3ccco3)sc2C)cc1`, with -11.1%.
As to `CCOc1ccccc1C1CC(=O)Nc2cc3c(cc21)OCCO3` (stereo not drawn), the “hERG current change (%, negative = inhibition) at 10uM” value was found to be -2.02%.
`CN(CC(=O)Nc1ccc(N2CCOCC2)cc1)CC(=O)Nc1ccc(N2CCOCC2)cc1`: the “hERG current change (%, negative = inhibition) at 10uM” value is 6.39%.
In the case of `OCC1(Cc2ccc(Cl)cc2)CCN(Cc2ccc(Oc3ncccn3)cc2)CC1`, the “hERG current change (%, negative = inhibition) at 10uM” value is recorded as -74.1%.
Under `Cc1cccn2c(=O)c3cc(C(=O)NCc4ccc(F)cc4)c(=N)n(CC4CCCO4)c3nc12` (stereo not drawn) stands -74%.
Then `CCn1ccnc1CN(C)C(=O)C1CCC(=O)N(Cc2cccc(F)c2)C1` (stereo not drawn), with -11.9%; and `Cc1cccc(NC(=O)CC2C(=O)NCCN2C(=S)Nc2ccccc2)c1` (stereo not drawn), with 1.17%.
Turning to `Cn1cccc1CC(=O)N/N=C/c1ccc([N+](=O)[O-])cc1`, the “hERG current change (%, negative = inhibition) at 10uM” value is recorded as -1.88%.
Regarding `CCOc1ccc2nc(NCCNC(=O)C(C)C)c(C)cc2c1`, the “hERG current change (%, negative = inhibition) at 10uM” value is recorded as -61%.
For the molecule `COc1ccc(Cn2c(C)nc3ccc([N+](=O)[O-])cc3c2=O)cc1`, the “hERG current change (%, negative = inhibition) at 10uM” value came out at -20%.
Then `O=C(/C=C/c1cccc([N+](=O)[O-])c1)Nn1c(-c2ccccc2F)nc2ccccc2c1=O`, with -23.1%.
Then `Cc1ccc(CNS(=O)(=O)c2cc(F)ccc2CN2C(=O)c3cccnc3C2=O)o1`, with -9.97%; and `Cc1nnc(SCc2ccc(F)cc2)n1NC/C=C/c1ccccc1`, with -18.6%.
Under `CN1CCN(C(=O)/C(=C/c2ccc(N(C)C)cc2)NC(=O)c2ccccc2)CC1` stands -17.5%; under `Cc1ccc(Cn2c(=N)c(S(=O)(=O)c3ccc(C)cc3)cc3c(=O)n4ccccc4nc32)cc1`, 17.7%; under `CC(=O)N/C(=C/c1ccc2c(c1)OCO2)C(=O)NCCO`, 9.66%.
Take `Cc1cccc(OCCCCNCc2ccccc2)c1.O=C(O)C(=O)O`: the “hERG current change (%, negative = inhibition) at 10uM” value is -38.1%.
Regarding `COc1ccc(F)cc1C(=O)C1CCCN(C(=O)CSc2ccccn2)C1` (stereo not drawn), the “hERG current change (%, negative = inhibition) at 10uM” value is -7.26%.
Turning to `[O-][n+]1c2cc(C(F)(F)F)ccc2c2n1CCN=C2c1ccc(Cl)cc1`, the “hERG current change (%, negative = inhibition) at 10uM” value is -55.6%.
Then `O=C(CCCC(=O)N1CCN(c2cccc(Cl)c2)CC1)c1ccccc1`, with -44.2%; and `Cc1cccc(OCCn2c(=O)n(C)c3ccccc32)c1`, with -13.6%; and `CN1CCN(c2ccc(-c3cccc(NC(=O)COc4ccccc4)c3)nn2)CC1`, with -35.9%.
Then `O=C(c1ccc(Cl)cc1)c1cc(-c2ccccn2)c(N2CCOCC2)s1`, with -54.9%.
Regarding `O=c1c2ccccc2nc(Cc2cccc([N+](=O)[O-])c2)n1-c1ccc(O)cc1`, the “hERG current change (%, negative = inhibition) at 10uM” value stood at -35.5%.
Then `O=C(c1cc(-c2ccc(Cl)s2)nc2ccccc12)N1CCOCC1`, with -17%.
On to `Cc1nccn1CCOc1ccc(Cl)cc1.O=C(O)C(=O)O`, for which the “hERG current change (%, negative = inhibition) at 10uM” value is reported as -38.4%.
Take `CCN1CCN(c2ccc(S(=O)(=O)N3CCOCC3)cc2NC(=O)c2ccc(Cl)s2)CC1`: the “hERG current change (%, negative = inhibition) at 10uM” value is on record as -57.1%.
Under `O=C(O)c1nn(CC(=O)N2CCN(c3ccccc3)CC2)c(=O)c2ccccc12` stands 8.36%; under `CS(=O)(=O)N(CC(=O)NCCSCc1c(F)cccc1Cl)c1cccc([N+](=O)[O-])c1`, -15.9%.
Take `CSc1ncc(CN2CCc3c([nH]c4ccccc34)C2c2cccc(O)c2)cn1` (stereo not drawn): the “hERG current change (%, negative = inhibition) at 10uM” value came out at -22.9%.
As for `COc1ccc(CCNC(=S)N2CCC(Cc3ccccc3)CC2)cc1OC`, the “hERG current change (%, negative = inhibition) at 10uM” value is given as -41.1%.
On to `N/C(Cc1ccc([N+](=O)[O-])cc1)=N\OC(=O)Cc1ccc(Cl)cc1`, for which the “hERG current change (%, negative = inhibition) at 10uM” value turned out to be -4.39%.
Take `CN1CCN(c2ccc(S(=O)(=O)N3CCCCC3)cc2NC(=O)c2ccc(F)cc2F)CC1`: the “hERG current change (%, negative = inhibition) at 10uM” value is listed as -68.4%.
Consider `O=C1CN(C(=O)c2c(F)cccc2F)C(c2ccc(F)cc2)c2cc(Br)ccc2N1` (stereo not drawn), for which the “hERG current change (%, negative = inhibition) at 10uM” value was -35.8%.
For `CSc1cccc(NC(=O)CN(C)S(=O)(=O)c2ccc(C)cc2)c1`, the “hERG current change (%, negative = inhibition) at 10uM” value was -32.8%.
For the molecule `NNC(=O)c1ccc(COCC(F)(F)C(F)F)cc1`, the “hERG current change (%, negative = inhibition) at 10uM” value was 14.5%.
Then `O=C(NCCNC(=O)c1ccccc1Br)c1ccccc1Br`, with 8.51%; and `COc1ccccc1N(C)S(=O)(=O)c1ccc(C(=O)Nc2nccs2)cc1`, with -30.5%.
Then `O=c1c2ccccc2[nH]c(=S)n1CCN1CCCC1`, with -19.1%; and `O=C1CC(NC(=O)c2ccc(Cl)cc2)C(=O)N1` (stereo not drawn), with 14.8%; and `Cc1occc1-c1nnc(SCC(=O)Nc2ccc3c(c2)OCO3)n1CC1CCCO1` (stereo not drawn), with -2.13%.
Under `O=C(Nc1ccncc1)C1CCN(S(=O)(=O)c2ccccc2)CC1` stands 3.04%; under `OCCN=C1CCCc2c1[nH]c1ccc(Br)cc21`, 6.45%.
`Cc1cccc(NC(=O)CCN2CCN(C/C=C/c3ccccc3)CC2)c1.Cl`: the “hERG current change (%, negative = inhibition) at 10uM” value is reported as -74%.
For the molecule `COc1ccc(CNCc2cc(C)c(OC)cc2C)c(OC)c1.O=C(O)C(=O)O`, the “hERG current change (%, negative = inhibition) at 10uM” value is recorded as -54.9%.
Then `C=CCn1cc(CN2CCC(C(=O)Nc3cccc(-c4cccc(Cl)c4)c3)CC2)c(C)n1`, with -71.5%.
Under `CC(C)CCNC(=O)c1ccc2c(c1)ncn2C1CCCC1` stands -54.8%; under `Cc1nc(SCC(=O)N2CCOCC2)c2c(=O)n(C)c(=O)n(C)c2n1`, 0.699%; under `C=CCn1c(O)c(C(C)=NCCc2ccccc2)c(=O)[nH]c1=O`, -14.7%.
With `CNc1nc(N(C)C)nc(N(C)C)n1`, the “hERG current change (%, negative = inhibition) at 10uM” value is on record as -7.71%.
Under `COc1ccc(CCNC(=O)C(=O)NCC2OCCN2S(=O)(=O)c2ccc(Br)cc2)cc1` (stereo not drawn) stands -7.02%.
Under `Cc1cc(-c2ccccc2)nc(N(C)NC(=O)c2ccc(Cl)cc2)c1S(C)(=O)=O` stands 0.236%; under `CCOC(=O)C1CCCN(C(=O)c2cccc(S(=O)(=O)N3CCOCC3)c2)C1` (stereo not drawn), 15.6%.
For the molecule `O=C(NCc1ccco1)c1cc2nc(-c3cccs3)cc(C(F)(F)F)n2n1`, the “hERG current change (%, negative = inhibition) at 10uM” value is -17.6%.
